Data taken from ChEMBL document CHEMBL3433997, “St. Jude Leishmania screening dataset” (2016).

What follows are compounds tested against Solute carrier family 2, facilitated glucose transporter member 1 (Homo sapiens) (UniProt P11166) (assay: ST_JUDE_LEISH: Cytotoxicity at 2uM final concentration against transgenic Leishmania Mexicana promastigotes LmGLUT1 that are glucose transport deficient and complemented with the human glucose transporter GLUT1. Activity is measured by DNA content using SYBR green in vitro).
Format: functional

Solute carrier family 2, facilitated glucose transporter member 1 (Homo sapiens), sequence (P11166 whole entry): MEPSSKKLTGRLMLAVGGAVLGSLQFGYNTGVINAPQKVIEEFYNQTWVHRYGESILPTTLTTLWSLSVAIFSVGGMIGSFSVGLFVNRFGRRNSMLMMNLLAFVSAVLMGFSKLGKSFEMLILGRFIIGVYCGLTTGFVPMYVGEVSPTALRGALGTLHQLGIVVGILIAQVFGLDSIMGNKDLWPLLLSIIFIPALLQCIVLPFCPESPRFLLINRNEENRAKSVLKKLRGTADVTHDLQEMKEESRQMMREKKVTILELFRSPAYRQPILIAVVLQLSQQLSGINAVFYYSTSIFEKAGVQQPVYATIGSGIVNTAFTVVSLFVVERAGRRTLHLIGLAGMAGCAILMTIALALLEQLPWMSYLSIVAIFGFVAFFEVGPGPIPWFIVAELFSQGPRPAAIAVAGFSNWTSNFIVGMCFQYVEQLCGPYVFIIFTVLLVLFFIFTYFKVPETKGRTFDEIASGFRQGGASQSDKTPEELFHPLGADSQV

Row | SMILES | inhibition [%]
1 | CN(C)C(CNC(=O)c1cc(-c2ccncc2)c(-c2ccc(NC(=O)Nc3cccc(Cl)c3)cc2)o1)c1ccccc1 (stereo not given) | 1.5
2 | CS(=O)(=O)CCNCc1ccc(-c2ccc3c(Nc4ccc(Cl)cc4F)ccnc3c2)o1 | 2.59
3 | NC(=O)N1CCN(Cc2ccc(Br)cc2)CC1 | 0.39
4 | CC(=O)c1sc(Cc2nc3ccccc3s2)nc1C | 0.49
5 | CN1CCC(NCc2ccc(-c3ccc(S(=O)(=O)NCc4ccccc4)cc3)cc2)CC1 | 0.4
6 | O=c1[nH]ccc2nc(N[C@@H]3CCNC3)nc(Nc3ccc4c(c3)S(=O)(=O)CC4)c12 | 5.93
7 | CN(C)c1ccc(-c2csc(C(=O)NCC3CCN(Cc4ccc(C(C)(C)C)cc4)C3)c2)cc1 (stereo not given) | -1.07
8 | NC(=O)c1cccc(-n2ccc3cc(CNC4Cc5ccccc5C4)ccc32)c1 | 21.9
9 | COc1cccc(-c2cc(-c3ccc(NC(=O)c4ccccc4)cc3)c3c(N)ncnc3n2)c1 | -0.77
10 | NC1CCN(c2cnn(Cc3cccc(NC(=O)Nc4ccc(-c5ccccc5)cc4)c3)c(=O)c2Cl)CC1 | 1.64
11 | CCCCCCC(C)c1cc(OCCN(CC)CC)c2c(c1)OC(C)(C)C=C2c1ccncc1 (stereo not given) | -0.93
12 | O=C(NC1CCN(Cc2ccc(O)cc2)CC1)c1ccc(Cl)c(Cl)c1 | 4.53
13 | NC(=O)c1ccccc1Nc1nc(Nc2cccc(N3CCN(CCO)CC3)c2)ncc1Cl | 64
14 | Cc1nc(-c2ccc(-c3ccc(NC(=O)c4coc5ccc(N6CC(C)NC(C)C6)cc45)cc3)c(C)c2)no1 (stereo not given) | 3.42
15 | Fc1cccc(COc2ccc(Nc3ncnc4sc(C#Cc5ncc[nH]5)cc34)cc2Cl)c1 | 0.39
16 | Cc1cccc2nc(-c3ccc(-c4cccc(CNC(C)C)c4)s3)[nH]c12 | 2.58
17 | CSc1sc(NC(=O)Nc2cccc(C(F)(F)F)c2)cc1C#N | 1.55
18 | CC(C)(C)c1ccc(NC(=O)c2ccc(CN3CCCN(Cc4cccc(Cl)c4)CC3)cc2)cc1 | 4.39
19 | COc1cccc2c(NN=Cc3ccc(Cl)cc3)ccnc12 | 2.42
20 | CC(=O)Nc1ccc(C(=O)NC2CCN(c3ccnc4cc(Cl)ccc34)C2)cc1 (stereo not given) | 0.36

Row | SMILES | inhibition [%]
21 | CNC(=O)c1cnc(Nc2ccc(OCC(O)CN(C)C)cc2)nc1Nc1cccc(OC)c1 (stereo not given) | 3.9
22 | CCOc1cc2ncnc(Nc3ccc(OCc4ccccc4OC)c(OC)c3)c2cc1OCC | 5.01
23 | CCN(CCCN1CCCCC1)c1cc(C)nc(Nc2ccc(C)cc2)n1 | 0
24 | CC1CN(c2ccc(NC(=O)c3ccsc3)cc2C(=O)N2CCN(Cc3ccc(C(C)(C)C)cc3)CC2)CC(C)O1 (stereo not given) | -1.24
25 | CCCc1ccc(S(=O)(=O)NC2CCN(c3ccnc(Nc4ccc(F)cc4)n3)C2)cc1 (stereo not given) | 0.73
26 | CC(C)(C)c1ccc(NC(=O)c2cccc(CN3CCCN(Cc4cccc(O)c4)CC3)c2)cc1 | 6.18
27 | O=C(NC1CCN(c2ccnc3cc(Cl)ccc23)C1)c1ccccc1F (stereo not given) | 1.93
28 | Cc1cc(-c2cnc(N)c(-c3ccc(N4CCN(C)CC4)nc3)c2)cc(C)c1O | 1.2
29 | C[C@@H](Oc1cc(-n2cnc3ccc(NC(=O)NC(C)(C)C)cc32)sc1C(N)=O)c1ccccc1Cl | 4.54
30 | CC(C)N1CCC(NC(=O)N2CCCN(c3ncnc4cc(-c5ccccc5)sc34)CC2)CC1 | 2.91
31 | CC(C)CN1CCCN(Cc2cccc(NC(=O)c3ccc(-c4ccccc4)cc3)c2)CC1 | 0.53
32 | Cc1noc(C)c1-c1cccc(CNCc2cccc(-c3csc(-c4nc5ccccc5[nH]4)c3)c2)c1 | 2.13
33 | Oc1ccc(OCc2ccccn2)cc1 | 3.05
34 | COc1ccc(O)c(C(=O)NCCc2ccc(OC)c(-c3ccc(C(C)(C)C)cc3)c2)c1 | 4.08
35 | O=C(NC(Nc1ccc([N+](=O)[O-])cc1)C(Cl)(Cl)Cl)c1ccc(Cl)cc1 (stereo not given) | 0.96
36 | O=C(Nc1ccc(Cn2ncc(N3CCCNCC3)c(Cl)c2=O)cc1)Nc1cc(F)cc(C(F)(F)F)c1 | 2.7
37 | CC(C)C[C@H]1C(=O)N[C@H](C2Cc3ccccc3C2)C(=O)N1[C@@H](C(=O)Nc1ccccc1OCc1ccccc1)c1ccc(F)cc1F | 0.86
38 | O=C(Nc1ccc(Cl)cn1)c1sc2ccccc2c1O | 3.18
39 | COc1ccc(CCC(C)(C)NCC(O)c2cccc(C(F)(F)F)c2)cc1 (stereo not given) | 3.28
40 | CCCCCCN1CCC(NCc2ccc(C(F)(F)F)cc2)CC1 | 2.05
